Screens deposited in PubChem BioAssay by National Center for Advancing Translational Sciences (NCATS).
A selection: hits, their analogues and other compounds. The true share with any hit is near 1.1%.
MBNL1 CUG block – qHTS Assay for Inhibitors of MBNL1-poly(CUG) RNA binding; 0.036% of 280,000 active; AID 2675, 2010; Potency, µM (series often up to 57.5 µM), hits mostly inhibitors; TR-FRET MBNL1-His/biotin-(CUG)12 binding, 665/545 ratio; Muscleblind-like protein 1 (Homo sapiens), Q9NR56; active = well fitted inhibition curve with a large enough effect in the signal ratio, with a control signal flat, not every such curve was filed as active; inconclusive = small, poorly fitted or top-dose-only effect, or effect the other way, or a change in a side signal; inactive = no such curve, though single readings can be large or run the other way; the % refers to the signal ratio
Target sequence (Q9NR56 whole entry, looked up): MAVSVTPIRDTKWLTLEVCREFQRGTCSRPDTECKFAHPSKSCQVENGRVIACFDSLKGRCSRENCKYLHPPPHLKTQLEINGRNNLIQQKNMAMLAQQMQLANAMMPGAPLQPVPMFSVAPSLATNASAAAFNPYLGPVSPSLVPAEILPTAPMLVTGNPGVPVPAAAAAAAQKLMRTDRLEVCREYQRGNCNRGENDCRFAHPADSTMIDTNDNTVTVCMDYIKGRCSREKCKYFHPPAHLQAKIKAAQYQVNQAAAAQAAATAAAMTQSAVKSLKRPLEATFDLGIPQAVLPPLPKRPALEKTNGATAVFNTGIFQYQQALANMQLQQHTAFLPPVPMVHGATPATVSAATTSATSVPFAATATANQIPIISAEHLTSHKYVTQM
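TR-FRET between His-tagged MBNL1 and biotin-(CUG)12 RNA, detected with Tb anti-His antibody (0.055 ng/ul) and streptavidin-XL665 (5 nM), 60 min at room temperature. Compounds titrated 92 nM to 58 uM; 665/545 nm ratio normalized to buffer and complex controls.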
HttQ103 aggreg – qHTS Multiplex Assay to Identify Dual Action Probes in a Cell Model of Huntington: Aggregate Formation (GFP) | PC12 HttQ103-GFP aggregates, Acumen cytometry, 40 h | Potency, µM (series often up to 46.1 µM), hits mostly inhibitors | 1.1% of 220,000 active; also: nearly all actives have a fitted effect of over 60% in size
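Using laser scanning cytometry, GFP-positive aggregates were counted after lysis of PC12 cells induced with 100 nM tebufenozide to express HTT exon 1 Q103–GFP. Compounds were tested in titration.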
NPSR antagonist – qHTS Assay for Antagonists of the Neuropeptide S Receptor: cAMP Signal Transduction; Q6W5P4; CHO-NPSR cells, cAMP TR-FRET, antagonist mode; Potency, µM (titrated, usually from 38.3 µM), usual class: inhibitors; 1% of 220,000 active; AID 1461, 2008; also: nearly all actives have a fitted effect of over 50% in size
CBFb RUNX1 block – qHTS Assay for Compounds Blocking the Interaction Between CBF-beta and RUNX1 for the Treatment of Acute Myeloid Leukemia; Runt-related transcription factor 1 (Homo sapiens) + Core-binding factor subunit beta …; AlphaScreen CBFb-His/RUNX1-biotin binding, biochemical; Potency, µM (highest dose often 59.8 µM), hits mostly inhibitors; 230,000 tested, under 10 active
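CBF-beta (His) and RUNX1 (biotin), 30 nM each; 20 min preassociation; + compound, 15 min; + beads 50 ng each (Ni, streptavidin), 90 min; RT; AlphaScreen read.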
HTT cytoprotect – qHTS Multiplex Assay to Identify Dual Action Probes in a Cell Model of Huntington: Cytoprotection (ATP); PC12 HTT-Q103 induced, cytoprotection, ATP luminescence, 40 h; 0.14% of 230,000 active; Potency, µM (highest dose often 56.4 µM), usual class: activators; also: nearly all actives have a fitted effect of over 45% in size
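Cells were plated at 1500 per well in phenol red-free DMEM with 5% equine and 5% calf serum. Tebufenozide (100 nM final) and compounds were added, then ATPlite reagent, and luminescence was read.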
LMNA splice mod – qHTS Assay for Modulators of Lamin A Splicing; HeLa LMNA splicing GFP/RFP minigene ratio, 48 h; Potency, µM (series often up to 46.1 µM), actives largely listed as inhibitors; 0.01% of 200,000 active; AID 1487, 2009; active = well fitted inhibition curve with a large enough effect in the signal ratio, with a control signal flat, not every such curve was filed as active; inconclusive = small, poorly fitted or top-dose-only effect, or effect the other way, or a change in a side signal; the % refers to the signal ratio
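Read-out is the ratio of GFP to DsRed2 object intensity, acquired by 488 nm laser-scanning cytometry on HeLa lamin A-EGFP minigene reporter cells. Compound incubation 48 hrs at 37 °C in Opti-MEM with 2% FBS; DMSO 0.5% final.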
Each line names hits and unclear results; the compound was inactive in the other large screens; ! = a repeat was not active. Unless noted, calls follow the shape of the dose curve; as a rule, active = well fitted curve in the direction sought with a large enough effect; inconclusive = small, poorly fitted or top-dose-only effect, or another doubt; inactive = no such curve, though single readings can be large; an effect the other way counts as inactive or inconclusive.

Cc1ccc(-c2nc(CN3CCCCC3CCN3CCCC3=O)c(C)o2)o1 (configuration not stated)	HTT cytoprotect 4µM
Fc1ccc(N2CCN(c3nc(CN4CCOCC4)nc4scc(-c5ccccc5)c34)CC2)cc1	HttQ103 aggreg 18µM, NPSR antagonist inconclusive, CBFb RUNX1 block inconclusive (no result: MBNL1 CUG block, LMNA splice mod)
O=C(Nc1ccccc1)N(Cc1cccs1)c1ccc(F)cc1	none (no result: MBNL1 CUG block, HttQ103 aggreg, NPSR antagonist, CBFb RUNX1 block, HTT cytoprotect)
CCOc1ccc(C[C@H]2NC(=O)CCSSC[C@@H](C(=O)N3CCC[C@H]3C(=O)N[C@@H](CCCN)C(=O)NCC(N)=O)NC(=O)[C@H](CC(N)=O)NC(=O)[C@H]([C@@H](C)O)NC(=O)[C@H]([C@@H](C)CC)NC2=O)cc1	none (no result: MBNL1 CUG block, HttQ103 aggreg, NPSR antagonist, HTT cytoprotect, LMNA splice mod)
CCOC(=O)c1cc(S(=O)(=O)Nc2ccc(OC)c(Cl)c2)[nH]n1	none (no result: MBNL1 CUG block, HttQ103 aggreg, NPSR antagonist, CBFb RUNX1 block, HTT cytoprotect)
CCOC(=O)Cc1nnc2c(Nc3ccccc3F)nc3nonc3n12	HttQ103 aggreg 15.8µM, LMNA splice mod inconclusive
O=C(OCn1ncc(Br)c(Br)c1=O)c1c(F)cccc1F	MBNL1 CUG block inconclusive, HttQ103 aggreg inconclusive, NPSR antagonist 2.5µM, LMNA splice mod inconclusive
Cc1ccccc1Nc1scc(-c2ccc(Cl)cc2)[n+]1-c1ccccc1C	NPSR antagonist 7.9µM, CBFb RUNX1 block inconclusive, LMNA splice mod inconclusive
O=C(NCc1ccccc1)C(c1cccs1)N(C(=O)c1csnn1)C1CC1 (configuration not stated)	LMNA splice mod inconclusive
Cc1ccc(C#CC[N+]2(CC#Cc3ccc(C)cc3)CCCCC2)cc1	HttQ103 aggreg 11µM, LMNA splice mod inconclusive
CCCCOc1ncnc2c1[nH]c1ccccc12	HttQ103 aggreg 3.98µM, LMNA splice mod inconclusive
CC1CCCCC1n1c(=S)[nH]c2ccccc2c1=O (configuration not stated)	HttQ103 aggreg 20µM, NPSR antagonist inconclusive, LMNA splice mod inconclusive
CCOC(=O)Cc1c(C)nc2c(-c3ccc(Cl)cc3)c(C)[nH]n2c1=O	HttQ103 aggreg 17.8µM
O=C(c1cc2sccc2n1Cc1ccccc1)N1CCCc2ccccc21	HttQ103 aggreg inconclusive, NPSR antagonist inconclusive
O=c1c2c(nc3c(-c4ccccc4)c[nH]n13)CCC2	LMNA splice mod inconclusive
CCOC(=O)c1c(C)n(-c2ccc(C)cc2)c2c(C(C(C)=O)C(=O)O)c(Br)c(O)c(O)c12 (configuration not stated)	HttQ103 aggreg 13µM, NPSR antagonist 10µM, HTT cytoprotect inconclusive
CCCCN(CC)S(=O)(=O)c1ccc(C(=O)N(CCCN(C)C)c2nc3cc(C)cc(C)c3s2)cc1	HttQ103 aggreg inconclusive, NPSR antagonist 10µM (no result: HTT cytoprotect, LMNA splice mod)
COC(=O)c1ccc(NC(=O)CSc2nc(=O)[nH]c3c2CCCC3)cc1	none (no result: MBNL1 CUG block, HttQ103 aggreg, NPSR antagonist, CBFb RUNX1 block, HTT cytoprotect)
CCOC(=O)c1c(C)n(-c2ccc(C)cc2)c2ccc(O)c(CN(C)C)c12	none (no result: LMNA splice mod)
CO[C@@H](CCO)C[C@H]1O[C@H](C(=O)OC(C)C)CC[C@@H]1C	none (no result: MBNL1 CUG block, HttQ103 aggreg, NPSR antagonist, LMNA splice mod)
COC(=O)[C@H](Cc1ccccc1)NC(=O)O[C@@H]1C(=O)c2ccc(OC)cc2O[C@H]1c1ccc2c(c1)OCO2	none (no result: MBNL1 CUG block, HttQ103 aggreg, NPSR antagonist, LMNA splice mod)
CC(=O)OCOC(=O)CN(CC(=O)OCOC(C)=O)c1ccccc1OCCOc1ccccc1N(CC(=O)OCOC(C)=O)CC(=O)OCOC(C)=O	none (no result: MBNL1 CUG block, HttQ103 aggreg, NPSR antagonist, HTT cytoprotect, LMNA splice mod)
Cc1ccccc1C(=O)Nc1ccc2nc(SCC(=O)N3CCc4ccccc43)sc2c1	none (no result: MBNL1 CUG block, HttQ103 aggreg, NPSR antagonist, CBFb RUNX1 block, HTT cytoprotect)
CCCCCn1c(NC(=O)c2ccco2)c(S(=O)(=O)c2ccc(C)cc2)c2nc3ccccc3nc21	HttQ103 aggreg inconclusive, NPSR antagonist 13µM, LMNA splice mod inconclusive
COc1cccc(CNC(=O)CN2N=C(c3ccc(C)cc3)CCC2=O)c1	none (no result: MBNL1 CUG block, HttQ103 aggreg, NPSR antagonist, CBFb RUNX1 block, HTT cytoprotect)
CCCCn1c(NC(=O)c2ccco2)c(S(=O)(=O)c2ccc(C)cc2)c2nc3ccccc3nc21	HttQ103 aggreg inconclusive, LMNA splice mod inconclusive (no result: HTT cytoprotect)
c1ccc(CCc2ccccc2-c2nc(-c3cccnc3)no2)cc1	HttQ103 aggreg 20µM
CCOP(=O)(c1ccccc1)c1nc(-c2ccccc2C)oc1N1CCCCC1 (configuration not stated)	HttQ103 aggreg inconclusive, NPSR antagonist 10µM
CCOC(=O)Cc1cc(=O)n2[nH]c(C)c(-c3ccccc3)c2n1	none
